# Values without a mark were called inactive.
# System: Vero E6 infected with SARS-CoV-2
# Assay: inhibition of SARS-CoV-2 cytopathic effect; higher = more antiviral protection, active = above 15
# Details: 48 h
Structure (SMILES),inhibition of SARS-CoV-2 cytopathic effect (1 nM) [%],inhibition of SARS-CoV-2 cytopathic effect (8.33 nM) [%],inhibition of SARS-CoV-2 cytopathic effect (100 nM) [%],inhibition of SARS-CoV-2 cytopathic effect (833.33 nM) [%],inhibition of SARS-CoV-2 cytopathic effect (10000 nM)
CCOC(=O)[C@H](CCc1ccccc1)N[C@@H](C)C(=O)N1CCC[C@H]1C(=O)O [enalapril],-1.51,-1.35,-0.07,2.42,0.52%
COc1cccc2c1c(O)c(C(=O)N(C)c1ccc(C(F)(F)F)cc1)c(=O)n2C [tasquinimod],1.2,3.29,1.4,1.35,1.05%
Nc1ccc([As](=O)(O)O)cc1 [arsanilic-acid],0.07,1.05,-1.33,-2.25,-0.8%
NC(=O)N1C(=O)/C(=C(\O)c2cccs2)c2cc(Cl)ccc21 [tenidap],1.19,1.1,0.33,1.99,-5.52%
Oc1cc(O)c(Cl)cn1 [gimeracil],-0.94,0.32,-0.13,-0.16,1.36%
COc1ccc(S(=O)(=O)Nc2nc(-c3cccc([N+](=O)[O-])c3)cs2)cc1OC,2.08,4.04,7.06,0.79,-3.82%
O=C(Nc1ccccc1)c1cc([N+](=O)[O-])ccc1Cl,1.34,2.14,0.85,-0.67,-0.39%
CC(C)(C)NC(=O)[C@@H](c1cccnc1)N(C(=O)c1ccco1)c1ccc(C(C)(C)C)cc1,-0.21,1.78,0.92,-2.61,-3.73%
CN1CCc2c(c3ccccc3n2Cc2ccc(C(=O)NO)cc2)C1 [tubastatin-A],-0.32,0.16,1.09,-1.27,-6.46%
CC1(C)CCC(C)(C)c2cc(C3(c4ccc5cc(C(=O)O)ccc5c4)SCCS3)ccc21,-0.61,2.69,1.81,1.35,2.66%
C[C@H]1N=C(N(C)C)N=C(N)N1 [imeglimin],1.51,1.14,0.07,0.43,-0.77%
C[C@]1(c2nc3c(C(N)=O)cccc3[nH]2)CCCN1 [veliparib],3.9,7.83,5.13,4.23,8.58%
CN(C)CC/C=C1\c2ccccc2CSc2ccccc21 [dosulepin],-1.78,1.37,5.41,-0.17,-8.17%
CCCCCCc1ccc(O)cc1O [hexylresorcinol],1.73,1.1,2.21,4.02,3.14%
Cc1ccc(C(=O)Nc2ccc(S(=O)(=O)O)c3cc(S(=O)(=O)O)cc(S(=O)(=O)O)c23)cc1NC(=O)c1cccc(NC(=O)Nc2cccc(C(=O)Nc3cc(C(=O)Nc4ccc(S(=O)(=O)O)c5cc(S(=O)(=O)O)cc(S(=O)(=O)O)c45)ccc3C)c2)c1 [suramin],0.16,0.17,0.66,-0.75,1.44%
CSCC[C@H](NC(=O)[C@H](Cc1ccccc1)NC(=O)CNC(=O)CNC(=O)[C@@H](N)Cc1ccc(O)cc1)C(=O)O [metenkephalin],0.74,-1.23,1.24,-4.78,-5.57%
COc1cc2c(cc1OC)-c1c/c(=N\c3c(C)cc(C)cc3C)n(C)c(=O)n1CC2 [trequinsin],1.9,2.01,-0.55,3.41,6.34%
COc1cccc([C@@H](C)NCCCc2ccccc2Cl)c1 [tecalcet],1.64,1.12,3.52,-0.64,-3.1%
CCNC1(C(N)=O)CCN(c2ncnc3c2nc(-c2ccccc2Cl)n3-c2ccc(Cl)cc2)CC1,-2.1,0.22,1.6,7.17,-0.26%
O=C(N[C@H]1CN2CCC1CC2)c1cc2cccc(Cl)c2s1,-0.49,-1.25,2.35,-1.74,-7.63%
COc1ccc(NC(=O)c2ccc(-c3ccc(-c4noc(C)n4)cc3C)cc2)cc1N1CCN(C)CC1,4.92,6.46,0.49,-1.73,36.7% (active)

Structure (SMILES),inhibition of SARS-CoV-2 cytopathic effect (1 nM) [%],inhibition of SARS-CoV-2 cytopathic effect (8.33 nM) [%],inhibition of SARS-CoV-2 cytopathic effect (100 nM) [%],inhibition of SARS-CoV-2 cytopathic effect (833.33 nM) [%],inhibition of SARS-CoV-2 cytopathic effect (10000 nM)
c1cc2c3c(c1)c1c(n3CCNC2)CCCC1,-1.27,-0.02,0.6,0.21,-0.08%
O[C@H]1[C@H]2[C@H](O)CCCN2C[C@H]1O [swainsonine],-4.09,2.85,1.87,-1.43,-5.03%
COC(=O)[C@H](Cc1ccccc1)NC(=O)[C@@H](N)CC(=O)O [aspartame],-0.23,-0.6,0.53,-1.78,0.85%
NC(N)=Nc1nc(CSCCN/C=N/S(=O)(=O)c2ccc(Br)cc2)cs1 [ebrotidine],-0.49,1.21,5.48,-0.19,-2.58%
O=C1CCc2ccc(OCCCCN3CCN(c4cccc(Cl)c4Cl)CC3)cc2N1 [aripiprazole],5.18,-2.79,1.15,-1.05,-5.25%
CCCN1C[C@H](CSC)C[C@@H]2c3cccc4[nH]cc(c34)C[C@H]21 [pergolide],-0.15,-0.75,0.68,0.65,-1.92%
Cc1ccccc1NC(=N)Nc1ccccc1C [ditolylguanidine],1.39,1.77,-1.06,-2.29,-0.63%
O=C(Oc1ccc([N+](=O)[O-])cc1)N1CCC(C(O)(c2ccc3c(c2)OCO3)c2ccc3c(c2)OCO3)CC1,0.7,6.75,2.26,1.03,1.62%
C1CCC(/N=C(\NC23CC4CC(CC(C4)C2)C3)N2CCOCC2)CC1,7.27,1.31,1.69,4.84,-3.64%
COc1nccc(-c2c(-c3ccc(F)cc3)ncn2[C@H]2CC[C@H](O)CC2)n1,5.42,6.4,3.88,2.66,7.7%
O=c1ccc2ccc(OCCCCN3CCN(c4cccc5sccc45)CC3)cc2[nH]1 [brexpiprazole],-0.6,2.4,2.49,2.71,-8.91%
O=C(O)[C@H](Cc1ccccc1)NCc1ccc(Cl)cc1,0.28,-1.27,-0.99,1.08,0.65%
CN(C(=O)CN1C(=O)COc2cc(Cl)c(Cl)cc21)[C@@H](CN1CCCC1)c1ccc(-c2cccc(C(N)=O)c2)cc1,-0.51,1.04,3.9,1.88,5.93%
O=C(O)CNC(=O)c1ccccc1I [2-iodohippuric-acid],3.32,2.66,0.05,0.88,0.58%
CO[C@@]1(NC(=O)CSC[C@@H](N)C(=O)O)C(=O)N2C(C(=O)O)=C(CSc3nnnn3C)CS[C@@H]21 [cefminox],-0.91,0.78,-1.2,-1.63,1.75%
NS(=O)(=O)c1cc2c(cc1Cl)NC(CC1CCCC1)NS2(=O)=O (stereo not given) [cyclopenthiazide],1.26,2.37,-0.67,-2.85,-0.14%
O=C1c2c(O)cc(O)cc2O[C@H](c2ccc(O)c(O)c2)[C@H]1O [taxifolin],0.69,1.31,0.66,0.83,2.25%
CCCCCCCCCCCCCCCCOP(=O)([O-])OCC[N+](C)(C)C [miltefosine],-3.26,-0.08,0.27,0.17,3.55%
Cc1c(I)c(=O)n(-c2ccccc2)n1C [iodoantipyrine],-0.48,-2.57,-0.75,-0.95,1.55%
OC[C@H]1NC[C@@H](O)[C@@H](O)[C@@H]1O [1-deoxymannojirimycin],-5.76,0.14,-0.54,1.33,-0.79%
O=C(Nc1ccc(C(O)(C(F)(F)F)C(F)(F)F)cc1)c1ccc(C(F)(F)F)cc1,0.8,1.24,0.25,1.02,1.6%

# Reference: the supplement of paper PMC13380429
